The list is not random: actives were taken first. Their share in the collection is about 1.7%.
LYPLA1 inh = LYPLA1 (human) inhibition in PME1 counter-screen; recombinant LYPLA1, FP-Rh probe fluorescence polarization; inhibition, % at 5.9 µM; 320,000 compounds, 0.16% hits; AID 2174;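 active = inhibition above the mean of all tested compounds plus 3 SD, set per campaign, cut at about 14% in these data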;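 also: inhibitors block serine hydrolase probe labeling of LYPLA1 so polarization falls; 0% = enzyme with DMSO and 100% = wells lacking LYPLA1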
Target sequence (O75608 whole entry, looked up): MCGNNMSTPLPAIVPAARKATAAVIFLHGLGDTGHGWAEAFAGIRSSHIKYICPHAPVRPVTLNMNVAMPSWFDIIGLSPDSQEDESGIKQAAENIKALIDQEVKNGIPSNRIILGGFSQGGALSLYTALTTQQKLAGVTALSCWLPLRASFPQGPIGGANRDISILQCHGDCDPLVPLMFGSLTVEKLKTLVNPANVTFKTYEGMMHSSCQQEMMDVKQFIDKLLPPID
p97 inhibitor = human p97 ATPase inhibition | recombinant p97 ATPase, Kinase-Glo ATP luminescence, 3 h | inhibition, % at 8 µM | 220,000 compounds, 0.42% hits | AID 1481; in the data active = inhibition above about 15%;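 also: 0% = DMSO vehicle and 100% = wells lacking enzyme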
Rin1 Abl inh = blocks binding of human Rin1 to Abl; TR-FRET Rin1/Abl binding, biochemical; AID 588664; 360,000 compounds, 0.4% hits; inhibition, % at 7.35 µM; in the data active = inhibition above about 5%, passing the limit was not always enough
Hck-Nef inh = human Hck-Nef kinase inhibition | Recombinant Hck-YEEI plus Nef, Z-Lyte FRET kinase assay | P08631 | 220,000 compounds, 0.68% hits | inhibition, % at 20 µM;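 active = Hck-Nef kinase inhibition above about 50%, limit read from the data; inactive = inhibition below that limit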;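 also: 0% = DMSO with Hck plus Nef and 100% = Hck alone without Nef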
PREPL inh = human PREPL enzyme inhibition. Q4J6C6. recombinant PREPL, fluorescence polarization activity-based probe. inhibition, % at 5.96 µM. 320,000 compounds, 0.68% hits. AID 2751; in the data active = inhibition above about 43%;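 also: 0% = enzyme with DMSO and 100% = wells lacking enzyme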
LYPLA2 inh = counter-screen for PME1 inhibitors: inhibitors of human LYPLA2; O95372; recombinant LYPLA2, FP-Rh probe fluorescence polarization; inhibition, % at 5.9 µM; 320,000 compounds, 0.38% hits;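 active = inhibition above the screen-wide mean plus 3 SD, limit set per campaign, cut at about 26% in these data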;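 also: 0% = LYPLA2 with DMSO and 100% = wells lacking LYPLA2 enzyme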
Target sequence (O95372 whole entry, looked up): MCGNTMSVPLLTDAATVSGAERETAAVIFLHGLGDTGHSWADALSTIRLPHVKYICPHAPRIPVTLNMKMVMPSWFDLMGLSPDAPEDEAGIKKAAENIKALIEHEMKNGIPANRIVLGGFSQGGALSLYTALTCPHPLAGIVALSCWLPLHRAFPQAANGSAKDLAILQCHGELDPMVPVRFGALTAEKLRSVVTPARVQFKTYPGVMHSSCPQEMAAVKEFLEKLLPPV
p97 inh conf = confirmation of human p97 ATPase inhibitors; shares compounds with p97 inhibitor; inhibition, % at 8 µM; AID 1517; recombinant p97 ATPase, Kinase-Glo ATP luminescence; 760 compounds, 44% hits;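 active = percent inhibition of p97 ATPase above a set limit, the primary screen's mean plus 3 SD, cut at about 15% in these data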;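 also: 0% = DMSO wells and 100% = wells lacking p97 protein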
LYPLA1 conf = LYPLA1 (human) inhibition, confirmation counter-screen. 480 compounds, 69% hits. inhibition, % at 5.9 µM. recombinant LYPLA1, FP-Rh probe fluorescence polarization. shares compounds with LYPLA1 inh;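 active = mean inhibition across replicates above the hit cutoff set in the primary screen, cut at about 15% in these data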;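 also: loss of FP-Rh probe labeling of LYPLA1 seen as lower polarization; 0% = LYPLA1 with DMSO and 100% = wells lacking LYPLA1 enzyme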
* marks the source's active call; other numbers are inactive results; · = not tested or not shown.

SMILES | LYPLA1 inh | p97 inhibitor | Rin1 Abl inh | Hck-Nef inh | PREPL inh | LYPLA2 inh | p97 inh conf | others
COc1ccc(Nc2nc3ccccc3nc2NS(=O)(=O)c2cccs2)c(OC)c1 | 0 | 24* | -1 | 26 | -2 | -9 | 29*
CN(C)S(=O)(=O)c1cccc(NC(=S)Nc2cccc3cnccc23)c1 | · | 28* | -4 | -2 | · | · | 14
COC(=O)C(N)Cc1ccc(O)c(O)c1 (stereo not given) | 12 | 2 | 1 | 0 | 4 | 16 | ·
Cc1ccccc1NC(=O)Nc1ccccc1C(=O)NCc1ccccc1 | -1 | 1 | -1 | -1 | -18 | 3 | ·
O=C1CC2(CCN(C(=O)c3cccc(F)c3)CC2)Oc2ccccc21 | 4 | · | 0 | · | 22 | -1 | ·
CC(=O)N1CCN(CC(=O)NC(=O)Nc2ccc3c(c2)OCCO3)CC1 | 3 | · | -2 | · | 2 | 9 | ·
Cc1cc(/C=C2\SC(=S)NC2=O)c(C)n1-c1ccc(O)cc1 | -7 | 56* | -1 | 30 | 7 | 2 | 8
Cc1noc(NS(=O)(=O)c2ccc(NC(=O)c3oc4ccc(Cl)cc4c3C)cc2)c1C | 28* | · | -2 | · | 28 | 25 | · | LYPLA1 conf=31*
CC(O)(Cc1ccccn1)Cc1ccccn1 | · | · | 0 | · | · | · | ·
COC(=O)c1[nH]c2cc(OC)c(OC)cc2c1NC(=O)CN1C[C@H]2C[C@@H](C1)c1cccc(=O)n1C2 | 0 | · | -1 | · | -1 | 0 | ·
O=C(O)c1ccccc1C(=O)OCCCc1ccncc1 | 1 | · | 4 | · | -3 | -1 | ·
COc1ccc(CCn2c3c(c(=O)[nH]c2=O)C(NC(=O)c2cccs2)(C(F)(F)F)C(=O)N3)cc1OC (stereo not given) | 1 | 27* | 1 | -1 | -2 | 3 | 8
Cn1c(COc2ccccc2)nnc1SCCSc1nnc(COc2ccccc2)n1C | 0 | -7 | 3 | 3 | 3 | 1 | ·
COc1ccc(N2CCN(CC(=O)c3c(C)n(C)c4ccc(OC)cc34)CC2)cc1 | -1 | 27* | 0 | 23 | 30 | 7 | 34*
C=CCNCC(O)COc1ccc(C(C)=O)cc1OC (stereo not given) | -1 | 18* | -1 | -3 | -2 | -1 | 10
Nc1nc(N)c2cc(Sc3ccc4ccccc4c3)ccc2n1 | -2 | 15* | -6 | 17 | -63 | 7 | 24*
CC(C)n1cnc2c(Nc3ccc(F)c(Cl)c3)nc(NCCO)nc21 | 1 | · | 3 | · | 20 | 4 | ·
CCCN1CCC(=O)N(CCN=[N+]=[N-])CC1 | 0 | · | 2 | · | 3 | 0 | ·
COc1ccc(CCn2c(N)c(C(=O)NCc3ccco3)c3nc4ccccc4nc32)cc1 | -6 | 16* | -2 | 37 | 23 | -9 | 3
Cc1ccc2[nH]c(=O)c(CN(CCCN(C)C)C(=O)Nc3ccc(F)cc3)cc2c1 | -2 | 16* | 0 | 12 | -27 | 1 | 4
O=S1(=O)N=C(N(CCO)/N=C/c2ccc(Br)cc2)c2ccccc21 | 0 | · | 0 | · | 3 | 1 | ·
O=c1[nH]c(/C(Cl)=C/c2cc(Cl)ccc2O)nc2cc(Cl)ccc12 | -12 | 29* | -1 | -2 | 1 | -14 | 42*
O=C(Nc1ccncc1)C1CCN(S(=O)(=O)c2ccccc2C(F)(F)F)CC1 | 0 | · | -3 | · | 13 | -1 | ·
CCn1c(CN2CCOCC2)nnc1SCC(=O)Nc1ccccc1C | -2 | · | -1 | · | 10 | 4 | ·
Oc1ccc(NC(=S)N=Nc2c(O)[nH]c3ccc(Br)cc23)cc1 | · | 21* | 5 | 23 | · | · | 21*
SMILES | LYPLA1 inh | p97 inhibitor | Rin1 Abl inh | Hck-Nef inh | PREPL inh | LYPLA2 inh | p97 inh conf | others
COc1ccc(N(C)C(=O)Nc2ccc3nsnc3c2)cc1 | · | 32* | -1 | 22 | · | · | 8
CCN(CC)S(=O)(=O)c1cccc(NC(=O)COC(=O)C2CC3C=CC2C3)c1 (stereo not given) | 30* | -2 | -1 | 2 | 15 | 13 | · | LYPLA1 conf=28*
CCN(CC)c1cccc(OC2=NS(=O)(=O)c3ccccc32)c1 | 15* | 19* | 6 | 2 | 20 | 16 | 9 | LYPLA1 conf=0
O=c1c2ccccc2nc2c3ccccc3c(Cl)nn12 | · | 21* | · | 19 | · | · | 25*
NS(=O)(=O)c1ccc(N2N=C(c3ccccc3)CC2c2cccc(F)c2)cc1 (stereo not given) | -3 | 3 | 0 | 25 | 14 | 9 | ·
COc1ccc2ccccc2c1/C=N/NC(=S)Nc1cc(S(=O)(=O)N2CCOCC2)ccc1N1CCOCC1 | -4 | 6 | -3 | 6 | 9 | -12 | ·
COc1cccc(NC(=O)CN(C)C(=O)CCN2C(=O)C3CC=CCC3C2=O)c1 (stereo not given) | · | · | 2 | · | · | · | ·
Cn1c(SCC(=O)N2CCCc3ccccc32)nnc1-c1c[nH]c2ccccc12 | -1 | 16* | 2 | 2 | 0 | -1 | 6
CC1(OC(=O)c2cnc3ccccc3n2)C(=O)C=C2C=C(C3CC3)OC=C2C1=O (stereo not given) | 58* | · | · | · | 33 | 76* | · | LYPLA1 conf=27*
Cn1c(=O)c2cc(NC(=S)NC3CC3)ccc2n1C/C=C/c1ccccc1 | · | · | -2 | · | · | · | ·
CC(C)c1nnc(NC(=O)C2CCCCC2)s1 | 1 | 16* | -1 | 9 | 2 | -2 | 2
O=C(c1ccc(-c2ccccc2)c(F)c1)C1CCCN(C(=O)c2cncs2)C1 (stereo not given) | 32* | 2 | -2 | 1 | 11 | 22 | · | LYPLA1 conf=52*
COc1ccccc1-c1nnc(SCC(=O)NNC(=O)c2ccccc2F)n1C | 24* | · | 4 | · | 19 | 7 | · | LYPLA1 conf=4
O=C(O)c1ccc(/C=N/NC(=O)c2ccc(CN3c4cccc5cccc(c45)S3(=O)=O)cc2)cc1 | -25 | 3 | 0 | 30 | -41 | -12 | ·
O=C(NCC(=O)N1CCN(c2cccc(Cl)c2)CC1)c1ccc(Br)o1 | 14* | · | 2 | · | 3 | 7 | · | LYPLA1 conf=16*
CCOC(=O)C1CCCN(C(=O)c2ccc(CNS(=O)(=O)c3ccc(C)cc3)cc2)C1 (stereo not given) | 0 | -4 | 3 | 2 | 24 | 12 | ·
Cn1c(SCC(=O)NC2CC2)nnc1-c1ccc(Cl)cc1 | -2 | · | 2 | · | 16 | 4 | ·
O=C(Nc1ccc(Oc2cccnc2)cc1)C1CCN(Cc2cc(Cl)ccc2O)CC1 | 21* | · | 1 | · | -26 | 25 | · | LYPLA1 conf=18*
COc1ccccc1C(=O)N/C(=C\c1ccc(Br)cc1)C(=O)NCCC(=O)O | 3 | 16* | 0 | 23 | 6 | -3 | 2
CN1CC=C2C(C#N)=C(N)C(C#N)(C#N)[C@H](c3ccoc3)[C@H]2C1 | 14* | -6 | -1 | 38 | 34 | 14 | · | LYPLA1 conf=0
Cc1cc(C)c2nc(SCC(=O)NNC(=O)c3ccco3)c(C)cc2c1 | -3 | 15* | -23 | 20 | -10 | 0 | 16*

From PubChem
